{"source": "PubChem BioAssay (NCATS)", "note": "Results filed as inconclusive are left out. Active and inactive are the calls of the source. Calls follow the shape of the dose curve; as a rule, active = well fitted inhibition curve with a large enough effect; inconclusive = small, poorly fitted or top-dose-only effect; inactive = flat fitted curve, though single readings scatter. Positions of bridges follow the written chain, without caps; N, C: chain ends. Non-standard residues stand in square brackets, D forms with d. Residues, ends and D or L forms follow the SMILES beside them. ξ: configuration not given here. *: point of attachment. Octanoyl(6-Me) = CCC(C)CCCCC(=O)*; ξThr(3R) = C[C@@H](O)C(N)C(=O)O; dDab = NCC[C@@H](N)C(=O)O; Dab = NCC[C@H](N)C(=O)O", "data": [{"system": "Zika virus NS2B-NS3 protease", "assay": "Primary screen GU AMC qHTS for Zika virus inhibitors (AID 1347154);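 also: 0% = no-inhibitor control and -100% = no-enzyme control; nearly all actives have a fitted effect of over 70% in size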", "settings": "Zika NS2B-NS3 unlinked protease, AMC fluorogenic substrate; series mostly up to 54.1 µM; activity change, negative = inhibition: at the top concentration", "procedure,_shortened": "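Unlinked Zika NS2B hydrophilic domain/NS3 protease domain noncovalent complex (25 nM final) in 10 mM Tris-HCl pH 8.0, 0.01% Tween 20, with AMC peptide substrate. Fluorescence (ex 340, em 450 nm) change over 15 min, room temperature; percent inhibition fitted to 4-parameter Hill equation.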", "values": [{"smiles": "C[C@@H]1CC[C@@]2(OC1)OC1CC3C4CC=C5CC(O)CCC5(C)C4CCC3(C)C1[C@@H]2C", "note": "(some centres undefined)", "activity change, negative = inhibition": "9.39% (inactive)"}, {"smiles": "COc1ccc(Nc2nccc(NCCO)n2)cc1", "activity change, negative = inhibition": "-13.3% (inactive)"}, {"smiles": "Cn1cc(C[C@@H](N)C(=O)O)c2ccccc21", "activity change, negative = inhibition": "3.43% [at 25.8 µM] (inactive)"}, {"smiles": "C=C(C)[C@@H]1CC[C@]2(C(=O)O)CC[C@]3(C)[C@H](CC[C@@H]4[C@@]5(C)CC[C@H](O)C(C)(C)[C@@H]5CC[C@]43C)[C@@H]12", "activity change, negative = inhibition": "2.34% (inactive)"}, {"smiles": "CCOC(=O)C=C[C@H](C[C@@H]1CCNC1=O)NC(=O)[C@@H](CC(=O)[C@@H](NC(=O)c1cc(C)on1)C(C)C)Cc1ccc(F)cc1", "activity change, negative = inhibition": "4.98% (inactive)"}, {"smiles": "COc1ccc([C@@H]2CNC(=O)C2)cc1OC1CCCC1", "Potency": "inactive"}, {"smiles": "C[C@@]12C[C@@]3(O)O[C@@H](O1)[C@]1(COC(=O)c4ccccc4)[C@@H]3C[C@@]12O[C@@H]1O[C@H](CO)[C@@H](O)[C@H](O)[C@@H]1O", "activity change, negative = inhibition": "6.27% (inactive)"}, {"smiles": "O=C(O)[C@H](CC(=O)N1C[C@@H]2CCCC[C@H]2C1)Cc1ccccc1", "activity change, negative = inhibition": "20.5% (inactive)"}, {"smiles": "COc1ccc(CCC(=O)c2c(O)cc(O[C@@H]3O[C@H](CO)[C@@H](O)[C@H](O)[C@@H]3O[C@@H]3O[C@@H](C)[C@H](O)[C@@H](O)[C@@H]3O)cc2O)cc1O", "activity change, negative = inhibition": "-1.15% (inactive)"}, {"smiles": "CN[C@H](CC(C)C)C(=O)N[C@H]1C(=O)N[C@@H](CC(N)=O)C(=O)N[C@@H]2C(=O)N[C@H]3C(=O)N[C@H](C(=O)N[C@H](C(=O)O)c4cc(O)cc(O)c4-c4cc3ccc4O)[C@H](O)c3ccc(c(Cl)c3)Oc3cc2cc(c3O[C@@H]2O[C@H](CO)[C@@H](O)[C@H](O)[C@@H]2O[C@H]2C[C@](C)(N)[C@H](O)[C@H](C)O2)Oc2ccc(cc2Cl)[C@H]1O", "activity change, negative = inhibition": "6.23% (inactive)"}, {"smiles": "CCCCCCCCCCCC(CC1OC(=O)C1CCCCCC)OC(=O)C(CC(C)C)NC=O", "note": "(centres undefined)", "activity change, negative = inhibition": "-10.3% (inactive)"}, {"smiles": "NC(=O)N1CCC(CC(=O)N2CCC([C@H]3c4ncc(Br)cc4CCc4cc(Cl)cc(Br)c43)CC2)CC1", "activity change, negative = inhibition": "-7.77% (inactive)"}, {"smiles": "c1ccc(CNc2nc(NCc3ccccc3)c3ccccc3n2)cc1", "activity change, negative = inhibition": "-2.38% (inactive)"}, {"smiles": "CC(C)(C)[N+]([O-])=Cc1ccc(S(=O)(=O)O)cc1S(=O)(=O)O", "activity change, negative = inhibition": "1.62% (inactive)"}, {"smiles": "CC(=O)NC(CS)C(=O)O", "note": "(centres undefined)", "activity change, negative = inhibition": "-23.4% (inactive)"}, {"smiles": "CC[C@H]1OC(=O)[C@H](C)[C@@H](O[C@H]2C[C@@](C)(OC)[C@@H](O)[C@H](C)O2)[C@H](C)[C@@H](O[C@@H]2O[C@@H](C)C[C@H](N(C)C)[C@@H]2O)[C@](C)(O)C[C@@H](C)C(=O)[C@H](C)[C@@H](O)[C@]1(C)O", "activity change, negative = inhibition": "6.83% (inactive)"}, {"smiles": "C=C[C@@H]1CN2CCC1C[C@H]2[C@H](O)c1ccnc2ccc(OC)cc12", "note": "(some centres undefined)", "activity change, negative = inhibition": "-6.99% (inactive)"}, {"smiles": "C=CC[C@@H]1C=C(C)C[C@H](C)C[C@H](OC)[C@H]2O[C@@](O)(C(=O)C(=O)N3CCCC[C@H]3C(=O)O[C@H](C(C)=C[C@@H]3CC[C@H](O)[C@H](OC)C3)[C@@H](C)[C@@H](O)CC1=O)[C@@H](C)C[C@@H]2OC", "activity change, negative = inhibition": "29.2% (inactive)"}, {"smiles": "C[C@@H](Cc1cc2c(c(C(N)=O)c1)N(CCCO)CC2)NCCOc1ccccc1OCC(F)(F)F", "activity change, negative = inhibition": "-9.48% (inactive)"}, {"smiles": "Cc1noc(-c2ccc(CSCCC(=O)O)cc2)c1NC(=O)OC(C)c1ccccc1Cl", "note": "(centres undefined)", "activity change, negative = inhibition": "-4.24% (inactive)"}, {"smiles": "CC(C)c1cnn2c(NCc3ccccc3)cc(NCCCCCCN)nc12", "activity change, negative = inhibition": "9.76% (inactive)"}, {"smiles": "C[N+]1(C)[C@@H]2C[C@@H](OC(=O)C(O)(c3cccs3)c3cccs3)C[C@H]1[C@@H]1O[C@@H]12", "activity change, negative = inhibition": "10.7% (inactive)"}, {"smiles": "CC(C=CC=C(C)C=CC1=C(C)CCCC1(C)C)=CC=CC=C(C)C=CC=C(C)C=CC1=C(C)CCCC1(C)C", "activity change, negative = inhibition": "-15.5% (inactive)"}, {"smiles": "O=C1CSC(=O)N1C(CCc1ccncc1)COc1ccc(-c2cccc([N+](=O)[O-])c2)cc1", "note": "(centres undefined)", "activity change, negative = inhibition": "20.1% (inactive)"}, {"smiles": "CC(C)N(CC[C@H](c1ccccc1)c1cc(CO)ccc1O)C(C)C", "activity change, negative = inhibition": "14.9% (inactive)"}, {"smiles": "COc1cc(OC)cc(-c2ccc3ncc4ccc(=O)n(-c5ccc(N6CCNCC6)c(C(F)(F)F)c5)c4c3c2)c1", "activity change, negative = inhibition": "2.52% (inactive)"}, {"smiles": "c1coc(CNc2ncnc3nc[nH]c23)c1", "activity change, negative = inhibition": "3.86% (inactive)"}, {"smiles": "C#C[C@]1(O)CC[C@@H]2[C@@H]3CCc4cc(O)ccc4[C@H]3CC[C@@]21C", "activity change, negative = inhibition": "-2.57% (inactive)"}, {"smiles": "CCC(C)CCCCC(=O)N[C@@H](CCN)C(=O)NC(C(=O)N[C@H](CCN)C(=O)N[C@@H]1CCNC(=O)C([C@@H](C)O)NC(=O)[C@@H](CCN)NC(=O)[C@@H](CCN)NC(=O)[C@@H](CC(C)C)NC(=O)[C@H](Cc2ccccc2)NC(=O)[C@H](CCN)NC1=O)[C@@H](C)O", "note": "(stereo partly drawn) ({Octanoyl(6-Me)}-[Dab][ξThr(3R)][dDab][dDab][Dab]F[dL][dDab][dDab][ξThr(3R)]; lactam 4-C)", "activity change, negative = inhibition": "18.6% (inactive)"}]}]}
